Experimental data taken from PubChem BioAssay (NCI).
About 83,000 compounds went through this panel and 20% of them were active in at least one assay; those are over-represented in the sample as a whole.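 96-well plates, one dose, 48 hours. Percent growth reported; active if below 10.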 A number with no mark means an inactive call. Calls of active or inactive are those of the source.

Tests used:
Assay in all cases: NCI-60 one-dose screen, 48 h (100 = growth as untreated, 0 = no growth, -100 = all killed)
Conditions in all cases: 10 µM unless noted
SR leukemia = test system: SR leukemia
RPMI-8226 leukemia = test system: RPMI-8226 leukemia
OVCAR-8 ovarian = test system: OVCAR-8 ovarian
OVCAR-5 ovarian = test system: OVCAR-5 ovarian
OVCAR-4 ovarian = test system: OVCAR-4 ovarian
SK-OV-3 ovarian = test system: SK-OV-3 ovarian
IGROV1 ovarian = test system: IGROV1 ovarian
OVCAR-3 ovarian = test system: OVCAR-3 ovarian
HS 578T breast = test system: HS 578T breast
NCI/ADR-RES ovarian = test system: NCI/ADR-RES ovarian
T-47D breast = test system: T-47D breast
BT-549 breast = test system: BT-549 breast
MDA-MB-435 melanoma = test system: MDA-MB-435 melanoma
SW-620 colon = test system: SW-620 colon
MCF7 breast = test system: MCF7 breast
HCT-116 colon = test system: HCT-116 colon
HCC-2998 colon = test system: HCC-2998 colon
KM12 colon = test system: KM12 colon

| SMILES | growth (SR leukemia) | growth (RPMI-8226 leukemia) | growth (OVCAR-8 ovarian) | growth (OVCAR-5 ovarian) | growth (OVCAR-4 ovarian) | growth (SK-OV-3 ovarian) | growth (IGROV1 ovarian) | growth (OVCAR-3 ovarian) | growth (HS 578T breast) | growth (NCI/ADR-RES ovarian) | growth (T-47D breast) | growth (BT-549 breast) | growth (MDA-MB-435 melanoma) | growth (SW-620 colon) | growth (MCF7 breast) | growth (HCT-116 colon) | growth (HCC-2998 colon) | growth (KM12 colon) |
| --- | --- | --- | --- | --- | --- | --- | --- | --- | --- | --- | --- | --- | --- | --- | --- | --- | --- | --- |
| CN(C)c1nc(-c2cccs2)n2nc(-c3ccco3)cc2n1 | 74.1% | 73.2% | 96% | 99.4% | 74.6% | 90.2% | 81.1% | 101% | 99.2% | 93.5% | 53.5% | 94% | 104% | 96.7% | 36.3% | 91.4% | 93.9% | 81.4% |
| O=C(O)c1cc2cc(OCc3ccccc3)ccc2[nH]1 | 104% | 94.3% | 87.9% | 109% | 97.5% | 94.7% | 110% | 102% | 97.1% | 109% | 101% | 84.9% | 111% | 102% | 62.4% | 100% | 104% | 96.8% |
| CNC(=O)c1c(NC(=O)c2cccc(C(F)(F)F)c2)sc2c1CCC(=O)C2 | 1.53% (active) | -33% (active) | 8.86% (active) | -22.2% (active) | -81.5% (active) | -5.12% (active) | -24.8% (active) | 3.37% (active) | 17.7% | -7.1% (active) | -32.8% (active) | -14.8% (active) | 4.37% (active) | -17.8% (active) | 0.296% (active) | 0.607% (active) | -33.3% (active) | -12.9% (active) |
| C#C[C@]1(O)CC[C@H]2[C@@H]3CC=C4c5sc(-c6cccc(Br)c6)nc5CC[C@]4(C)[C@H]3CC[C@@]21C | 45.6% | 2.09% (active) | 98.7% | 75.5% | 100% | 95.9% | 102% | 101% | 69.5% | 91.1% | 80.6% | 87.3% | 91.7% | 87.9% | 55.3% | 83.6% | 85.1% | 63.8% |
| O=C(Nc1ccc([N+](=O)[O-])cc1)c1cc2ccccc2cc1O | -17.1% (active) | -26.9% (active) | 0.735% (active) | 20.7% | 1.96% (active) | 9.58% (active) | 15.2% | 83.6% | -19.9% (active) | -9.03% (active) | 1.61% (active) | -14.2% (active) | 0.673% (active) | 4.63% (active) | 5.51% (active) | -39.7% (active) | 5.37% (active) | 92.6% |
| N=C(N)c1ccc(-c2ccc(-c3cccs3)s2)cc1F | -23.8% (active) | -48.1% (active) | -44.4% (active) | -83.6% (active) | -59.1% (active) | -100% (active) | -70.6% (active) | -77.2% (active) | -28.1% (active) | -57.4% (active) | -63.7% (active) | -80.6% (active) | -81.5% (active) | -62.8% (active) | -68.5% (active) | -47.2% (active) | -81.2% (active) | -76.8% (active) |
| CCCCCCCCOC(=O)C(C)OC(=O)OCCOCCOC(=O)OC(C)C(=O)OCCCCCCCC (configuration not stated) | 104% | 98.7% | 105% | 81.8% | 117% | 103% | 104% | 98.6% | 102% | 101% | 99.9% | 107% | 103% | 106% | 104% | 102% | 100% | 104% |
| Clc1nnc2c3ccccc3ccn12 | 106% | 99.6% | 99.1% | 103% | 111% | 95.1% | 113% | 112% | 103% | 112% | 108% | 97.9% | 111% | 96.7% | 107% | 103% | 115% | 109% |
| CC(C)(C)[Si](C)(C)OC1[C@@H](CNC(N)=O)O[C@@H](n2cnc3c(NC(=O)Nc4ccccc4)ncnc32)[C@H]1O[Si](C)(C)C(C)(C)C (some centres not stated) | 6.81% (active) | 47.6% | 59.9% | 82.5% | 50.3% | 93.6% | 56.1% | 61.1% | 58.7% | 58.5% | 64.6% | 80.1% | 53% | 62% | 17.9% | 0.343% (active) | 19% | 48.9% |
